A number with no mark means an inactive call.
test system: Vero E6 infected with SARS-CoV-2; assay: inhibition of SARS-CoV-2 cytopathic effect; higher = more antiviral protection, active = above 15; details: 8.33 nM; 48 h

First: CCN(CCO)CCCC(C)Nc1ccnc2cc(Cl)ccc12 (stereo unspecified) [hydroxychloroquine]
Second: CCN(CC)CCNc1ccc(CO)c2sc3ccccc3c(=O)c12 [hycanthone]
The “inhibition of SARS-CoV-2 cytopathic effect” value (shortened to “inhibition”) of the first is higher: 2.78% for the first, -2.41% for the second.

Going from `Cc1cc(Nc2ncc(Cl)c(Nc3ccccc3S(=O)(=O)C(C)C)n2)c(OC(C)C)cc1C1CCNCC1` [ceritinib] to `CCn1c(=O)c(-c2ccc(Cl)cc2Cl)cc2cnc(Nc3ccc(N4CCNCC4)c(F)c3)nc21`, the “inhibition” value falls from 1.21% to -2.53%.

Compared with `CNC[C@H](O)c1cccc(O)c1` [phenylephrine], `C[C@H](Cc1cc2c(c(C(N)=O)c1)N(CCCO)CC2)NCCOc1ccccc1OCC(F)(F)F` [silodosin] is lower in “inhibition” value: 1.75% for the first, -1.05% for the second.

Going from `NCCCCCC(O)(P(=O)(O)O)P(=O)(O)O` [neridronic-acid] to `OC[C@@H](O)[C@@H](O)[C@@H](O)CO` [ribitol], the “inhibition” value rises from -0.27% to 3.83%.

First: CC(C)OC(=O)[C@H](C)N[P@](=O)(CO[C@H](C)Cn1cnc2c(N)ncnc21)Oc1ccccc1 [tenofovir-alafenamide]
Second: Cn1cnc2c(NCc3ccccc3)nc(NCCO)nc21 [olomoucine]
The “inhibition” value of the first is lower: -1.55% for the first, 1.88% for the second.

Going from `c1ccc2c(c1)sc1ccccc12` [dibenzothiophene] to `Cc1noc2c1-c1ccccc1C(c1ccc(Cl)cc1)=N[C@H]2CC(N)=O`, the “inhibition” value falls from 1.31% to 0.61%.

Compared with `CC(C)Nc1nc2cc(Cl)c(Cl)cc2n1[C@H]1O[C@@H](CO)[C@H](O)[C@@H]1O` [maribavir], `Oc1cc2c(cc1O)CN(C(=S)NCCc1ccc(Cl)cc1)CCC2` [capsazepine] is lower in “inhibition” value: -0.5% for the first, -2.95% for the second.

Compared with `Cc1cc(-c2cc(O)ccc2Cl)cc2nnc(Nc3ccc(OCCN4CCCC4)cc3)nc12`, `Cc1cc(-c2cc(OC(=O)c3ccccc3)ccc2Cl)cc2nnc(Nc3ccc(OCCN4CCCC4)cc3)nc12` is higher in “inhibition” value: 1.04% for the first, 2.55% for the second.

First: CC=C1C(=O)C[C@H]2[C@@H]3CCC4=CC(=O)CC[C@]4(C)[C@H]3CC[C@]12C
Second: C[C@]12C[C@H](O)[C@H]3[C@@H](CCC4=CC(=O)CC[C@@]43C)[C@@H]1CC[C@@H]2C(=O)CO [corticosterone]
The “inhibition” value of the first is higher: -0.87% for the first, -0.88% for the second.

Compared with `COc1cc(Nc2nc3ccccc3nc2NS(=O)(=O)c2ccc(NC(=O)c3ccc(C)c(OC)c3)cc2)cc(OC)c1`, `NS(=O)(=O)c1ccc(-n2nc(C(F)(F)F)cc2-c2ccc(Cl)cc2)cc1` is lower in “inhibition” value: 4.37% for the first, 3.82% for the second.

Going from `O=[N+]([O-])O[C@H]1CO[C@H]2[C@@H]1OC[C@H]2O[N+](=O)[O-]` [isosorbide-dinitrate] to `CO[C@@H]1COCC[C@@H]1N[C@@H]1CC[C@@](C(=O)N2CCc3ncc(C(F)(F)F)cc3C2)(C(C)C)C1`, the “inhibition” value falls from 2.2% to -0.35%.

Going from `CCN1CCN(Cc2ccc(Nc3ncc(F)c(-c4cc(F)c5nc(C)n(C(C)C)c5c4)n3)nc2)CC1` [abemaciclib] to `COc1ccc(-c2ccc3c(N4CCOC[C@@H]4C)nc(N4CCOC[C@@H]4C)nc3n2)cc1CO`, the “inhibition” value falls from -0.27% to -2.46%.

First: COC(=O)C1=C(C)N(C)C(C)=C(C(=O)OC)C1c1ccc(C(F)(F)F)cc1
Second: Cc1cc(C)c(S(=O)(=O)n2cc(C)cc2C)c(C)c1
The “inhibition” value of the first is lower: -2.17% for the first, -0.02% for the second.

In the case of `C=C1c2cccc(O)c2C(=O)C2=C(O)[C@]3(O)C(=O)C(C(N)=O)=C(O)[C@@H](N(C)C)[C@@H]3[C@@H](O)[C@H]12` [methacycline], the “inhibition” value is reported as -0.1%.

same assay, conditions: 100 nM; 48 h

Going from `O=C(O)COc1ccc(/C=C2\SC(=O)NC2=O)cc1` to `CC(C)c1ccc(CC(=O)N2CCC[C@@H](c3cccc(OC(C)(C)C(=O)O)c3)C2)cc1`, the “inhibition” value falls from 5.3% to -0.36%.

First: O=S(=O)(c1cccc2cnccc12)N1CCCNCC1 [fasudil]
Second: CCn1c(=O)c(-c2ccc(Cl)cc2Cl)cc2cnc(Nc3ccc(N4CCNCC4)c(F)c3)nc21
The “inhibition” value of the first is lower: -2.08% for the first, -1.93% for the second.

First: Cc1ccc(C(=O)c2cc(O)c(O)c([N+](=O)[O-])c2)cc1 [tolcapone]
Second: Oc1cc2c(cc1O)CN(C(=S)NCCc1ccc(Cl)cc1)CCC2 [capsazepine]
The “inhibition” value of the first is lower: -4.1% for the first, -0.11% for the second.

First: CN(C)[C@@H]1C(O)=C(C(N)=O)C(=O)[C@@]2(O)C(O)=C3C(=O)c4c(O)cccc4[C@@](C)(O)[C@H]3[C@H](O)[C@@H]12 [oxytetracycline]
Second: C=C1c2cccc(O)c2C(=O)C2=C(O)[C@]3(O)C(=O)C(C(N)=O)=C(O)[C@@H](N(C)C)[C@@H]3[C@@H](O)[C@H]12 [methacycline]
The “inhibition” value of the first is lower: -1.01% for the first, 1.49% for the second.

First: O=C(O)C[CH2][Ge](=[O])[O][Ge](=[O])[CH2]CC(=O)O [propagermanium]
Second: NCCCCCC(O)(P(=O)(O)O)P(=O)(O)O [neridronic-acid]
The “inhibition” value of the first is higher: 3.85% for the first, -2.11% for the second.

Compared with `COc1ccccc1Oc1c(NS(=O)(=O)c2ccc(C(C)(C)C)cc2)nc(-c2ncccn2)nc1OCCO` [bosentan], `COc1cc(Nc2nc3ccccc3nc2NS(=O)(=O)c2ccc(NC(=O)c3ccc(C)c(OC)c3)cc2)cc(OC)c1` is lower in “inhibition” value: 1.79% for the first, 1.01% for the second.

First: CN1CCN(c2ccc3[nH]c(-c4ccc5[nH]c(-c6ccc(O)cc6)nc5c4)nc3c2)CC1 [pibenzimol]
Second: Cc1cc(-c2cc(O)ccc2Cl)cc2nnc(Nc3ccc(OCCN4CCCC4)cc3)nc12
The “inhibition” value of the first is lower: 1.05% for the first, 4.54% for the second.

Going from `O=S(=O)(NCC1CC1)c1ccc(Nc2nccc(N3CCCc4cc(O)ccc43)n2)cc1` [pyrintegrin] to `Cc1cc(-c2cc(OC(=O)c3ccccc3)ccc2Cl)cc2nnc(Nc3ccc(OCCN4CCCC4)cc3)nc12`, the “inhibition” value falls from 4.41% to 2.44%.

Going from `CS(=O)(=O)CCNCc1nc(-c2ccc3ncnc(Nc4ccc(OCc5cccc(F)c5)c(Cl)c4)c3c2)cs1` to `Cc1cc(Nc2ncc(Cl)c(Nc3ccccc3S(=O)(=O)C(C)C)n2)c(OC(C)C)cc1C1CCNCC1` [ceritinib], the “inhibition” value rises from 0.15% to 2.17%.

Going from `CCN(CCO)CCCC(C)Nc1ccnc2cc(Cl)ccc12` (stereo unspecified) [hydroxychloroquine] to `CCN(CC)CCNc1ccc(CO)c2sc3ccccc3c(=O)c12` [hycanthone], the “inhibition” value falls from -0.76% to -0.96%.

Compared with `CNC[C@H](O)c1cccc(O)c1` [phenylephrine], `C[C@H](Cc1cc2c(c(C(N)=O)c1)N(CCCO)CC2)NCCOc1ccccc1OCC(F)(F)F` [silodosin] is higher in “inhibition” value: -0.82% for the first, 2.16% for the second.

Compared with `CC(C)OC(=O)[C@H](C)N[P@](=O)(CO[C@H](C)Cn1cnc2c(N)ncnc21)Oc1ccccc1` [tenofovir-alafenamide], `Cn1cnc2c(NCc3ccccc3)nc(NCCO)nc21` [olomoucine] is higher in “inhibition” value: -0.12% for the first, 1.77% for the second.

Going from `c1ccc2c(c1)sc1ccccc12` [dibenzothiophene] to `Cc1noc2c1-c1ccccc1C(c1ccc(Cl)cc1)=N[C@H]2CC(N)=O`, the “inhibition” value falls from 0.34% to -3.13%.

Compared with `CC(C)Nc1nc2cc(Cl)c(Cl)cc2n1[C@H]1O[C@@H](CO)[C@H](O)[C@@H]1O` [maribavir], `CCN1CCN(Cc2ccc(Nc3ncc(F)c(-c4cc(F)c5nc(C)n(C(C)C)c5c4)n3)nc2)CC1` [abemaciclib] is lower in “inhibition” value: 0.22% for the first, -1.26% for the second.

Compared with `CC=C1C(=O)C[C@H]2[C@@H]3CCC4=CC(=O)CC[C@]4(C)[C@H]3CC[C@]12C`, `C[C@]12C[C@H](O)[C@H]3[C@@H](CCC4=CC(=O)CC[C@@]43C)[C@@H]1CC[C@@H]2C(=O)CO` [corticosterone] is higher in “inhibition” value: -1.56% for the first, 0.56% for the second.

Going from `O=[N+]([O-])O[C@H]1CO[C@H]2[C@@H]1OC[C@H]2O[N+](=O)[O-]` [isosorbide-dinitrate] to `CO[C@@H]1COCC[C@@H]1N[C@@H]1CC[C@@](C(=O)N2CCc3ncc(C(F)(F)F)cc3C2)(C(C)C)C1`, the “inhibition” value falls from 2.2% to 0.03%.

Compared with `NS(=O)(=O)c1ccc(-n2nc(C(F)(F)F)cc2-c2ccc(Cl)cc2)cc1`, `COC(=O)C1=C(C)N(C)C(C)=C(C(=O)OC)C1c1ccc(C(F)(F)F)cc1` is higher in “inhibition” value: -2.22% for the first, 0.85% for the second.

Compared with `OC[C@@H](O)[C@@H](O)[C@@H](O)CO` [ribitol], `COc1ccc(-c2ccc3c(N4CCOC[C@@H]4C)nc(N4CCOC[C@@H]4C)nc3n2)cc1CO` is lower in “inhibition” value: 1.9% for the first, -3.62% for the second.

For `Cc1cc(C)c(S(=O)(=O)n2cc(C)cc2C)c(C)c1`, the “inhibition” value was 2.14%.

With `C[C@H]1CCC/C=C/[C@@H]2C[C@H](O)C[C@H]2[C@H](O)/C=C/C(=O)O1` [brefeldin-A] the “inhibition” value was 47.2% (active).
With `N#Cc1ccc(N2N=C3c4ccc(C(=O)O)cc4CC[C@@H]3[C@@H]2C2CCCC2)cc1Cl` the “inhibition” value was 18.3% (active).
